Bioassay records deposited in PubChem BioAssay by National Center for Advancing Translational Sciences (NCATS).
TDP1 inh: qHTS Assay for Inhibitors of Tyrosyl-DNA Phosphodiesterase (TDP1); actives 0.28% (n = 350,000); recombinant TDP1, AlphaScreen DNA substrate cleavage; Tyrosyl-DNA phosphodiesterase 1 (Homo sapiens), Q9NUW8; AID 485290, 2010; Potency, µM (highest dose often 130 µM), actives largely listed as inhibitors; further: nearly all actives have a fitted effect of over 40% in size
Target sequence (Q9NUW8 whole entry, looked up): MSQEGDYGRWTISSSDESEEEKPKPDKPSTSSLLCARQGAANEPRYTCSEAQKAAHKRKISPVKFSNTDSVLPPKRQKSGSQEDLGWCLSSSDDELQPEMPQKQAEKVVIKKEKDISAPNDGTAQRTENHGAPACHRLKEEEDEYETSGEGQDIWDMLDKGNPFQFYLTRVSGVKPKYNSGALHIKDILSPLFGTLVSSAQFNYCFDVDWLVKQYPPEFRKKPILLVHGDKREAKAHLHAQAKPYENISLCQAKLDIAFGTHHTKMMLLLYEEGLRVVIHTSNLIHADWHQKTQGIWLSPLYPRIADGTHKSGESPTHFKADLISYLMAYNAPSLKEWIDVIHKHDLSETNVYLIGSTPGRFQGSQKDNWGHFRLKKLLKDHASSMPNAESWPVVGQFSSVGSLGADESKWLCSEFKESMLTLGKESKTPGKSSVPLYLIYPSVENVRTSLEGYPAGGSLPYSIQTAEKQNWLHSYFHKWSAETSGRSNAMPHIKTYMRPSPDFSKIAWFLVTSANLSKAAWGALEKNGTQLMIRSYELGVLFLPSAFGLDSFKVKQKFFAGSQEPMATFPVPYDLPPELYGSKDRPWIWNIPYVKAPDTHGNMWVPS
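Signal: AlphaScreen proximity between streptavidin donor and anti-FITC acceptor beads on intact substrate. Reaction: Tdp1 1 nM, substrate 15 nM final, 5 min RT after 15 min compound preincubation.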
TGFb SMAD3 inh: qHTS for Inhibitors of TGF-b; HepG2 CAGA-GFP TGF-b/SMAD3 reporter, GFP fluorescence, 18 h; TGF-beta stimulated, 500 pg/mL final; Potency, µM (titrated, usually from 46.1 µM), usual class: inhibitors; actives 1.2% (n = 410,000); AID 588855, 2011; further: nearly all actives have a fitted effect of over 65% in size
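Cell-based qHTS in HEPG2 carrying a CAGA-GFP Smad reporter; compounds added before 500 pg/mL final TGF-beta, 18 h incubation at 37 degrees C, GFP fluorescence quantified per cell by imaging cytometry.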
TDP1 cell noCPT: qHTS for Inhibitors of human tyrosyl-DNA phosphodiesterase 1 (TDP1): qHTS in cells in absence of CPT; DT40 Tdp1-/- hTDP1 cells, no CPT, ATP luminescence, 48 h; Potency, µM (highest dose often 46.2 µM), hits mostly inhibitors; actives 15% (n = 420,000); AID 686978, 2013; further: nearly all actives have a fitted effect of over 55% in size
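Camptothecin absent (DMSO only). Human TDP1-complemented DT40 knockout cells, 400 cells/well, 37 °C for minimum 48 hr; ATP measured via CellTiter-Glo, 30 min dark incubation, luminescence.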
TDP1 cell CPT: qHTS for Inhibitors of human tyrosyl-DNA phosphodiesterase 1 (TDP1): qHTS in cells in presence of CPT; chicken DT40 Tdp1-/-;hTDP1 cells + 20 nM CPT, ATP luminescence, 48 h; Potency, µM (highest dose often 46.2 µM), hits mostly inhibitors; actives 12% (n = 420,000); AID 686979, 2013; further: nearly all actives have a fitted effect of over 55% in size
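Chicken DT40 Tdp1-/- cells complemented with human TDP1, 400 cells/well, exposed to compounds plus 20 nM camptothecin for at least 48 h at 37 C; viability read as ATP content by CellTiter-Glo luminescence.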
HepG2 tox: qHTS for Inhibitors of TGF-b: Cytotox Counterscreen; HepG2 CAGA-GFP viability, ATP luminescence, 18 h; Potency, µM (doses to about 46.1 µM), most hits filed as cytotoxic; actives 0.76% (n = 410,000)
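CellTiter-Glo luminescence gave cytotoxicity after 18 hours at 37 degrees C. The cells were HepG2 CAGA-GFP in 1% FBS DMEM, stimulated with 500 pg/mL TGF-beta after compound addition. %Activity was normalised to no-cell wells (complete cell-killing) and DMSO (no toxicity), and curves were fitted and classified.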
IL1B secr inh: qHTS for Inhibitors of Inflammasome Signaling: IL-1-beta AlphaLISA Primary Screen | actives 4.7% (n = 360,000) | THP-1 LPS/ATP IL-1B secretion, AlphaLISA, 16 h; hits give low values | activity change, % at 57.5 µM; in the data active means activity change below about -50%; inconclusive means mostly about -30% to -49%
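THP-1 cells pretreated 1 hr with compounds (up to 57.5 uM final), then stimulated with LPS (250 ng/mL final) plus ATP (1.25 mM final); secreted IL-1B measured by AlphaLISA after 16 hr, decreased signal indicating inhibition.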
A number is an active result; 0 = inactive; ? = inconclusive; - = no result given; [ ] = dose if it differs, or a comment. Most compounds without a hit are left out; they make up all but 18% or so of the library. Unless noted, the call rests on the fitted dose curve; in most records, active means well fitted curve in the direction sought with a large enough effect; inconclusive means small, poorly fitted or top-dose-only effect, or another doubt; inactive means no such curve, though single readings can be large; an effect the other way counts as inactive or inconclusive.

SMILES | TDP1 inh | TGFb SMAD3 inh | TDP1 cell noCPT | TDP1 cell CPT | HepG2 tox | IL1B secr inh
CC(C)c1onc(C(=O)N2CCCCC2C)c1[N+](=O)[O-] (stereo unspecified) | 0 | 0 | 0 | 0 | 0 | 0
COc1ccccc1S(=O)(=O)N(C)C[C@@H]1OCc2cnnn2CCCC(=O)N([C@H](C)CO)C[C@@H]1C | - | 0 | 0 | 0 | 0 | 0
COc1ccc2[nH]cc(CCNc3ccnc(-c4cccc(NS(C)(=O)=O)c4)n3)c2c1 | 0 | - | 10µM | ? | - | -
Cc1ccccc1OCCn1c(CCNC(=O)C2CCCCC2)nc2ccccc21 | 0 | 0 | 18µM | ? | 0 | -
CC(C)(C)NC(=O)C(c1ccc(-c2ccccc2)cc1)N(C[C@H]1CC[C@@H]([C@@H]2CC[C@H](CO)O2)O1)C(=O)c1cccc(Cl)c1 (stereo partly specified) | 0 | ? | ? | ? | 0 | -65
Cc1ccc(NC(=O)Cn2c(=O)c3ccc(Cl)cc3n3nncc23)cc1 | 0 | 0 | 0 | 0 | 0 | -
COc1cc(C(=O)NCc2ccc(S(N)(=O)=O)cc2)ccc1OCC(=O)N1CCOCC1 | 0 | 0 | 0 | 0 | 0 | 0
CCN(C(=O)COC(=O)C1CC1)c1c(N)n(Cc2ccccc2)c(=O)[nH]c1=O | 0 | 0 | 0 | 0 | 0 | 0
COc1cccc(C(=O)N2N=C(c3ccccc3)CC2(O)C(F)(F)F)c1 (stereo unspecified) | 0 | ? | ? | 0 | 0 | 0
O=C(O)CSCC(=O)N1CCN(c2ccnc3cc(Cl)ccc23)CC1 | - | 0 | 0 | 0 | 0 | 0
O=C(COc1ccc2c(-c3ccccc3)cc(=O)oc2c1)NCCN1CCOCC1 | 0 | 0 | 0 | ? | 0 | 0
CCCCC1=CC2=C(c3ccco3)C(=O)C(C)(OC(=O)c3ccc(OC)cc3)C(=O)C2=CN1c1ccccc1 (stereo unspecified) | 0[21 µM] | 0 | ? | 23µM | 0 | 0
CCc1ccc(NC(=O)N(Cc2c[nH]c3ccccc23)C2CCCCC2)cc1 | 0 | 0 | 6.51µM | 7.31µM | 0 | -
CCOc1ccc(S(=O)(=O)N2CCC(C(=O)NC3CC3)CC2)cc1C | 0 | 0 | 0 | 0 | 0 | 0
COc1ccc(S(=O)(=O)N2CCCCCC2)cc1C(=O)N(C)Cc1ccc(F)cc1 | - | 0 | ? | ? | 0 | 0
COC(=O)c1ccc(NC(=O)c2ccc3nc(C)sc3c2)cc1 | - | 0 | 0 | 0 | 0 | 0
CCOc1ccc(CNS(=O)(=O)c2ccc(-c3coc(C)n3)cc2)cc1OC | 0 | 0 | 15µM | 7.3µM | 0 | -
CC1CCCN(CC(=O)Nc2ccc(S(=O)(=O)N3C(C)CCCC3C)cc2)C1 (stereo unspecified) | - | 0 | 16µM | ? | 0 | 0
Cc1ccc(-c2csc3ncnc(N4CCN(c5ccccc5O)CC4)c23)cc1 | 0 | 0 | 14.6µM | ? | 0 | -61.3
CCC1CN(C(=O)N2CCC(C(=O)NCc3ccco3)CC2)c2ccccc2O1 (stereo unspecified) | 0 | 0 | ? | ? | 0 | 0
CCN(CC)CC(=O)Nc1c(C#N)cnn1-c1ccccc1 | - | 0 | 0 | 0 | 0 | 0
CCC(=O)Nc1ccccc1C(=O)OCc1ccc(C(=O)c2ccccc2)cc1 | 0 | ? | ? | 20.6µM | 0 | 0
Cc1nc(N2N=C(c3ccc(Cl)cc3)CC2c2ccco2)sc1C(=O)N(C)C (stereo unspecified) | 0 | 0 | 16µM | 21µM | 0 | ?
CCCNC(=O)N(C)C[C@@H]1Oc2ncc(-c3ccncc3)cc2C(=O)N([C@H](C)CO)C[C@@H]1C | - | 0 | 0 | 0 | 0 | 0
COc1cc(/C=C2\SC(=O)NC2=O)ccc1OCC(=O)N1CCOCC1 | 0 | 0 | 0 | 0 | 0 | 0
SMILES | TDP1 inh | TGFb SMAD3 inh | TDP1 cell noCPT | TDP1 cell CPT | HepG2 tox | IL1B secr inh
N#CCSc1nc2c(sc(=S)n2Cc2ccco2)c(=O)n1-c1ccc(F)cc1 | 0 | 0 | ? | ? | 0 | -53
CCN(CC)C(=O)C1CCCN(C(=O)c2ccc3nc(-c4cccc(OC)c4)oc3c2)C1 (stereo unspecified) | - | 0 | 11.6µM | 23.1µM | 0 | 0
CN(C)C(=O)CSc1nnc(-c2cc(-c3cccs3)nc3ccccc23)o1 | 0 | 0 | 18.4µM | 0 | 0 | -60.3
O=C(O)c1ccc(S(=O)(=O)N[C@@H](Cc2ccc(O)cc2)C(=O)O)cc1 | 0 | - | - | - | - | -
CCOC(=O)C1C(=O)CC(C)(O)C(C(=O)OCC)C1c1ccco1 (stereo unspecified) | 0 | 0 | 20.6µM | 18.4µM | 0 | 0
CSc1nnc(-c2cccc(NC(=O)c3ccccc3)c2)n1C | 0 | ? | 0 | 0 | 0 | 0
O=C(c1ccc(-c2ccccc2)cc1)N1CCN(c2nc3ccccc3o2)CC1 | - | 0 | ? | 0 | 0 | 0
CCN1CCN(c2ncnc3c2cnn3-c2ccc(C)c(Cl)c2)CC1 | 0 | 0 | 0 | 0 | 0 | -
O=C1CC(SCc2nc3ccccc3[nH]2)C(=O)N1c1ccc(F)cc1 (stereo unspecified) | 0 | 0 | 18µM | ? | 0 | 0
Cc1ccc(S(=O)(=O)N2CCC(C(=O)NCCN3CCOCC3)CC2)cc1 | - | 0 | 0 | 0 | 0 | 0
CCOC(=O)c1c(NC(C)=O)sc2c1CCC(C=O)=C2Sc1ccccc1 | 0 | ? | 6.5µM | 6.5µM | 0 | -100
Cc1oc(-c2cccc(Cl)c2)nc1CN1CCC(C(=O)NCc2cccnc2)CC1 | 0 | 0 | 0 | ? | 0 | 0
CCOc1ccc(NC(=O)CSc2ccc3ccccc3n2)cc1 | - | - | 0 | 0 | 0 | -
O=C(NCc1cccc(Br)c1)c1cccn1-c1nnc(N2CCCCC2)s1 | 0 | ? | 14.6µM | ? | 0 | -
CC(C)(O)C#Cc1ccc(C(=O)NCCN2Cc3ccccc3OC(c3ccccc3F)C2)o1 (stereo unspecified) | - | - | 0 | 0[9.04 µM] | - | -
COc1cc(CN2CCC(Cc3ccccc3)CC2)c([N+](=O)[O-])cc1OC | - | 0 | ? | 20.6µM | 0 | 0
CCC(Cc1ccccc1)NC(=O)c1ccc2nc(N3CCC(C)CC3)sc2c1 (stereo unspecified) | 0 | 0 | 10.3µM | 20.6µM | 0 | -
O=C(Nc1ccccc1)N(Cc1c[nH]c2ccccc12)C1CCCCCC1 | 0 | ? | 18.4µM | 11.6µM | 0 | -
